# From PubChem BioAssay AID1851 (National Center for Advancing Translational Sciences (NCATS), 2009)
# Out of some 16,000 compounds screened, about 4,000 (25%) were called active. Roughly 26% stayed inconclusive and do not appear here. These entries were drawn from the full list. Unmarked numbers belong to inactive results. The call rests on the fitted dose curve; in most records, active means well fitted curve in the direction sought with a large enough effect; inconclusive means small, poorly fitted or top-dose-only effect, or effect the other way; inactive means no such curve, though single readings can be large or run the other way.
# Biological target: Cytochrome P450 2C9 (Homo sapiens) (UniProt P11712)
# Assay: Cytochrome panel assay with activity outcomes
# Details: recombinant CYP, pro-luciferin dealkylation, luminescence, p450-cyp2c9; series mostly up to 57.1 µM; activity, negative = inhibition: at the top concentration
# On the % scale 0 is the no-effect control and ±100 the full control effect.
# Cytochrome P450 2C9 (Homo sapiens), sequence (P11712 whole entry, looked up): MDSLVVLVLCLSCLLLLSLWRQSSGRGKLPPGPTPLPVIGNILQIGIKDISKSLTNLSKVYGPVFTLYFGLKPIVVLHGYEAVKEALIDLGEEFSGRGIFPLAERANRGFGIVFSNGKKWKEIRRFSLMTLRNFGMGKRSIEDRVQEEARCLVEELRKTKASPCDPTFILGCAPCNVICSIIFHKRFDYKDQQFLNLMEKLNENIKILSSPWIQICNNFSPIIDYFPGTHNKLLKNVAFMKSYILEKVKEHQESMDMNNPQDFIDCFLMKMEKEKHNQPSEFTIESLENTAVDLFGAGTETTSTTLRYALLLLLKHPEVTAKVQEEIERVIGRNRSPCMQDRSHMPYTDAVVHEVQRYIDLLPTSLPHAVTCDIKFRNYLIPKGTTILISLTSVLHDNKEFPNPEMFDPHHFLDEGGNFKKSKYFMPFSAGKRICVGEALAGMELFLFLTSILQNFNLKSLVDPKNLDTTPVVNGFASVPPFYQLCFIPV
Structure (SMILES),"activity, negative = inhibition",AC50
O=c1c2cnn(-c3ccccc3)c2nnn1/N=C/c1cccnc1,11.6%,–
CC(C)(C)c1cc2cccnc2n1Cc1ccccc1,1.4%,–
COC(=O)c1sccc1-c1ccc(C(=O)Nc2cccc(Cl)c2)o1,–,10 µM (active)
Cc1ccnc2nc(C(=O)OCC(=O)Nc3ccc4c(c3)OC(F)(F)O4)nn12,-25.1%,–
COc1ccccc1CNC(=O)Cn1nnc(-c2ccncc2)n1,–,7.94 µM (active)
CCn1c(CSCc2ccc(C)cc2)nnc1SCC(=O)NCc1ccccc1,–,15.8 µM (active)
CC[C@@H](CS(=O)(=O)O)[N+](=O)[O-],5.26% [at 11.4 µM],–
ON(CCc1ccncc1)Cc1ccccc1,–,3.98 µM (active)
O=C(O)c1ccccc1C(=O)Nc1nccs1,-17.5%,–
COCCn1c(=O)c(-c2cccs2)nc2cnc(Oc3ccc(OC)cc3)nc21,–,5.01 µM (active)
CCn1c(=O)c2[nH]c(-c3ccccc3)nc2n(CC)c1=O,3.25%,–
CCOC(=O)c1c(C)[nH]c(C)c1C(=O)COC(=O)c1ccc(S(=O)(=O)N(CC)CC)cc1,–,0.355 µM (active)
CCOC(=O)c1c(C)nc2c(c1-c1ccccc1)C(=O)CCC2,–,17.8 µM (active)
Clc1ccc(Sc2cc(N3CCOCC3)nc(-c3ccccc3)n2)cc1,–,10 µM (active)
CCN(CC)C(=O)COc1ccc(S(=O)(=O)N2CCOCC2)cc1,-37.4%,–
Cn1c([N+](=O)[O-])cnc1CN1CCN(CCO)CC1,8.6% [at 11.4 µM],–
S=C1N[C@H](c2ccccc2)N[C@H](c2ccccc2)S1,–,2 µM (active)
Cc1noc(C)c1-c1nc(N(C)C)c2ccccc2n1,27.2% [at 2.29 µM],–
CN(C)c1ncc2nc(-c3cc(F)cc(F)c3)c(=O)n(C[C@H]3CCCO3)c2n1,19.4%,–
O=C(CN1CCN(c2ccc(Cl)cc2)CC1)Nc1cccc(F)c1,–,2.82 µM (active)
CC(C)c1ccccc1S(=O)c1ccccc1C(C)(C)O (centres undefined),-18.2% [at 11.4 µM],–
O=C(c1cnccn1)N1CCC[C@@]2(CCN(c3ccccn3)C2)C1,-9.53%,–
O=c1c(-c2ccc(Cl)cc2)nc2cncnc2n1Cc1ccccc1Cl,-22.7%,–
COC(=O)[C@@]1(Cc2ccc(F)cc2)[C@H]2c3cc(C(=O)N4CCCC4)n(CCc4ccc(OC)c(Br)c4)c3C[C@H]2CN1C(=O)c1ccccc1,–,3.16 µM (active)
COC(=O)N1CCC2(CC1)CN(C(c1ccccc1)c1ccccc1)C2,–,10 µM (active)
CC(C)C(=O)NCCc1nc2ccccc2n1CCCOc1ccc(Cl)cc1,–,3.16 µM (active)

Structure (SMILES),"activity, negative = inhibition",AC50
COCCCNCC(=O)c1c(N)n(Cc2ccccc2)c(=O)n(C)c1=O,-17.7%,–
COc1ccc(CCN2C(=O)C(Oc3ccccc3C)C2c2ccc3c(c2)OCO3)cc1OC (centres undefined),–,7.94 µM (active)
Cn1c(SC2CCCCC2=O)nnc1-c1ccncc1 (centres undefined),–,inactive
O=C(c1ccc(F)cc1)C1CCN(CCCCc2ccccc2)CC1,7.51%,–
N[C@@H](Cc1nn[nH]n1)C(=O)O,-8.85% [at 11.4 µM],–
CN(C(=S)Nc1ccccc1F)C1(c2ccccc2Cl)CCCCC1=O (centres undefined),–,17.8 µM (active)
COC(=O)N1CCC2(CC1)CCN(c1ccccn1)CC2,-3.68%,–
O=[N+]([O-])c1cc(/C=N/N2CCN(C3c4ccccc4-c4ccccc43)CC2)ccc1Cl,-13.6%,–
COC(=O)[C@@]1(Cc2ccccc2)[C@H]2c3cc(C(=O)N4CCCC4)n(Cc4ccsc4Br)c3C[C@H]2CN1C(=O)c1ccccc1,–,2 µM (active)
CC(C)C12CN3CC(C(C)C)(CN(C1)C3c1ccco1)C2=O (centres undefined),-18.4%,–
Cc1onc(-c2ccccc2)c1C(=O)NCCc1c[nH]c2ccccc12,–,3.98 µM (active)
Cc1ccc(NC(=O)CCSc2nnc3ccccn23)cc1,15.1%,–
CCCN1CCN(C(=O)CN2C(=O)CC(C)(C)S(=O)(=O)c3ccccc32)CC1,-26.4%,–
CCOC(=O)c1sc2c(c1C)c(=O)c(C(=O)OCC)cn2CC,-27.7%,–
COc1ccc2[nH]c(=O)c(NC(N)=S)nc2c1,-27.2%,–
NC(N)=[N+]1CCc2ccccc2C1,20.3%,–
NC(=O)CCCC1=NS(=O)(=O)c2ccccc2N1,-18.2%,–
CC(C)=CCC/C(C)=C/CO/N=C1/C[C@@H](O)[C@@H](O)[C@@H]2[C@H]3C(=O)N(c4ccc(F)cc4F)C(=O)[C@@H]3CC[C@H]12,18.9% [at 11.4 µM],–
Cc1cc(C)n(-c2nc3ccccc3c(=O)n2OCc2ccc(Cl)cc2)n1,–,5.62 µM (active)
O=C1CC(N2CCOCC2)C(=O)N1c1cccc(Cl)c1 (centres undefined),–,inactive
COc1ccc2[nH]cc(CCNc3ncncc3-c3ccccc3Cl)c2c1,–,0.2 µM (active)
O=C1Oc2ccccc2C(=O)/C1=C\N1C(=O)N/C(=C\c2ccccc2O)C1=O,–,1 µM (active)
O=C(/C(=C/c1ccc(Cl)cc1)c1nc2ccccc2[nH]1)c1ccccc1,–,0.631 µM (active)
CC1(C)N=C(N)N=C(N)N1CCCCc1ccccc1,1.42% [at 11.4 µM],–
COc1ccccc1CNc1ncnc2ccc(-c3ccccc3OC)cc12,–,0.794 µM (active)
CCOCCCN1CC(C(=O)NCCc2ccc(C)cc2)CC1=O (centres undefined),–,8.91 µM (active)

Structure (SMILES),"activity, negative = inhibition",AC50
CC(C)NC(=O)N1CCC2(CC1)CCN(C(=O)c1cccn1C)CC2,23.2%,–
COc1cc(CC(=O)O)ccc1O,26.1%,–
O=C(O)CC/C=C\C[C@@H]1CO[C@H](c2ccccc2Cl)O[C@@H]1c1ccccc1O,-16.7%,–
CC[C@@H]1CN2CCc3cc(OC)c(OC)cc3[C@H]2C[C@@H]1C[C@@H]1NCCc2cc(OC)c(OC)cc21,–,inactive
C[C@@H](c1ccccc1)N1C(=O)[C@H]2[C@@H]3[C@H](O)[C@H](O)CC(=O)[C@H]3CC[C@H]2C1=O,-15.7% [at 11.4 µM],–
CCOc1ccc(NC(=O)N(C2CCCCC2)C(C)c2ccncc2)cc1 (centres undefined),–,3.55 µM (active)
Cc1nc2cnc(Nc3ccccc3)nc2n(CCc2ccccc2)c1=O,-14.1%,–
OCCN=c1cc(-c2ccccc2)oc2ccc(Cl)cc12,–,2 µM (active)
CC1=NN(c2ccccc2)C(=O)/C1=C\N1CC(C)OC(C)C1 (centres undefined),5.6%,–
OC[C@@H]1NC[C@@H](O)[C@H]1O,27.3%,–
CNC(=O)c1sc(-c2cccnc2)nc1C,-12.4%,–
CNc1ncnc2c1ncn2[C@@H]1O[C@H](CO)[C@@H](O)[C@@H]1O,-2.78% [at 25.6 µM],–
N#Cc1cccc(NC(=O)N2CC[C@@]3(CCCNC3)C2)c1,-22.5%,–
CCS(=O)(=O)c1ccc2oc(Nc3cc(C)cc(C)c3)nc2c1,–,8.91 µM (active)
Cc1cc(NC(=O)C2CCCCC2)nc2c1c(=O)oc1ccccc12,–,14.1 µM (active)
CCOC(=O)c1c(C)[nH]c2ccc3c(c12)CN1CCc2cc(OC)ccc2[C@@H]1O3,8.04%,–
COc1ccc(C(=O)Nc2ccc(NC(=O)c3ccco3)c(Cl)c2)cc1OC,-6.18%,–
CCN=C1NN=C(c2ccc(C)cc2)CS1,–,6.31 µM (active)
CC(C)CN1CCCC2(CCN(C(=O)c3cccn3C)CC2)C1,5.73%,–
CCCCS(=O)(=O)NC1=NCN(Cc2ccco2)CN1,-14.9%,–
CCCSc1nnc2n(N)c(=O)c3ccccc3n12,-23.6%,–
O=C(c1ccccc1)[C@@H]1O[C@H]1c1ccc(-c2ccccc2)cc1,–,12.6 µM (active)
COc1ccc(NC(=O)CCOc2ccccc2)cc1,–,11.2 µM (active)
CC1CCc2cc(F)ccc2N1C(=O)CSc1nnc2c(n1)[nH]c1ccc(F)cc12 (centres undefined),–,1.78 µM (active)
COc1cc2c3c(c1OC)C1(C=CC(=O)C=C1)CC3N(C(=O)c1ccccc1)CC2 (centres undefined),–,3.16 µM (active)
Cc1cccc2nc(C(F)(F)F)nc(=O)n12,-45.6%,–

Structure (SMILES),"activity, negative = inhibition",AC50
O=c1c2ccccc2nc2n1C(CSCc1cccc(C(F)(F)F)c1)CS2 (centres undefined),–,2 µM (active)
NS(=O)(=O)c1ccc(NCc2ccccc2OCc2ccccc2F)cc1,–,3.98 µM (active)
COc1ccc(C(=O)Oc2cc(/C=N/NS(=O)(=O)c3ccc(C)cc3)ccc2OC)cc1,–,2.24 µM (active)
C/C(CCN1CCCCc2nc(C)c(C)cc21)=N\O[C@@H](C)CN1CCCCc2nc(C)c(C)cc21,7.62% [at 11.4 µM],–
NS(=O)(=O)c1nc(S(=O)(=O)O)c2[nH]cnc2n1,-8.54% [at 11.4 µM],–
C=CCOc1ccc2cccc(/C=N/NC(=O)c3cc4cc([N+](=O)[O-])ccc4s3)c2c1,-31.2%,–
c1ccc2nc(C3=NCCN3)cnc2c1,16.2%,–
Cn1cccc1C(=O)N1CCC2(CC1)CN(c1ccncc1)C2,–,5.01 µM (active)
COc1ccccc1-c1ccc2ncnc(NCCN3CCOCC3)c2c1,-10.8% [at 2.29 µM],–
COC(=O)c1ccc(N2CCN(c3ccccc3)CC2)c(NC(=O)C2CC2)c1,-15.9%,–
CCn1c2ccccc2c2cc(NS(=O)(=O)c3ccccc3C)ccc21,–,0.891 µM (active)
CCC1CCCCN1Cc1cc(OC)c(O)c([N+](=O)[O-])c1 (centres undefined),-0.234%,–
O=C(NCCc1ccccc1)C(=O)NN=C1CCCC1,-22.4%,–
O=C(O)c1c2c(c(O)c3c1CN(C1CCCCC1)CO3)OCN(C1CCCCC1)C2,-1.96% [at 11.4 µM],–
c1nc(NCCN2CCOCC2)c2cc(-c3ccc4c(c3)OCO4)ccc2n1,6.81% [at 2.29 µM],–
COC(=O)[C@@]1(Cc2ccccc2)[C@H]2c3cc(C(=O)N4CCCC4)n(Cc4cccc5ccccc45)c3C[C@H]2CN1C(=O)c1ccccc1,–,0.251 µM (active)
O=C(CSc1nc2ccccc2c(=O)n1CCCC(=O)N1CCCC1)NCc1ccco1,–,7.08 µM (active)
CCOC(=O)C1C(=O)C=C(c2ccc(NS(C)(=O)=O)cc2)CC1c1ccco1 (centres undefined),–,4.47 µM (active)
O=S(=O)(O)c1ccc(N=Nc2ccccc2)cc1,-1.61% [at 11.4 µM],–
COc1ccc(C(=O)N2CCC[C@@]3(CCN(Cc4cc(C(F)(F)F)cc(C(F)(F)F)c4)C3)C2)cc1,9.5%,–
O=C(c1ccccc1)c1c[nH]c(C(=O)NCCCN2CCOCC2)c1,16.5%,–
Fc1ccc(-c2csc(N3CCC(c4ccccc4)C3)n2)cc1 (centres undefined),–,17.8 µM (active)
CCc1nnc(NC(=O)CCC(=O)N2CCN(c3ccccn3)CC2)s1,-20.4%,–
CO[C@H]1COC(=O)[C@H](Cc2ccccc2)NC(=O)C/C=C\[C@@H](C)[C@H](OC)COC(=O)C/C=C\[C@@H]1C,2.05% [at 11.4 µM],–
COc1ccc(NC(=O)N2CCCC3(CCN(C(=O)c4csnn4)CC3)C2)cc1,–,inactive
Nc1nc(Br)c2ccccc2c1-c1ccc(F)cc1,-33.3%,–
